PubChem BioAssay (NCI)
About 79,000 compounds went through this panel and 15% of them were active in at least one assay; those are over-represented in the sample as a whole. The source made the active and inactive calls. Rule as the data show it: active = growth inhibition above about 70%; inactive = the rest.

How the values were obtained:
[1] = NCI Yeast Anticancer Drug Screen. Data for the rad50 strain (AID 155);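 also: 0% = growth of vehicle-only cultures of the same strain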; conditions: S. cerevisiae rad50 strain growth inhibition, active compounds read high
In short: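 Yeast carrying a defined DNA repair defect were exposed to test compounds, and growth was compared with vehicle-treated controls to give percent inhibition.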

[2] = NCI Yeast Anticancer Drug Screen. Data for the mec2-1 strain (AID 157); conditions: S. cerevisiae mec2-1 strain, active compounds read high
In short: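 Readout is yeast growth inhibition, normalised to vehicle-treated controls, in the mec2-1 strain exposed to compound.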

[3] = NCI Yeast Anticancer Drug Screen. Data for the sgs1 mgt1 strain (AID 161);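 also: 0% = growth of cultures given vehicle only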; conditions: S. cerevisiae sgs1 mgt1 strain, active compounds read high
In short: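 This yeast growth screen uses a strain with defined DNA-repair lesions; compound-treated growth is compared with vehicle-treated growth.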

[4] = NCI Yeast Anticancer Drug Screen. Data for the cln2 rad14 strain (AID 165);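 also: 0% = growth equal to vehicle treated cultures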; conditions: S. cerevisiae cln2 rad14 strain, active compounds read high
In short: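 Relative to vehicle controls, growth inhibition of compound-treated cln2 rad14 yeast was recorded.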

[5] = NCI Yeast Anticancer Drug Screen. Data for the bub3 strain (AID 167); conditions: S. cerevisiae bub3 mutant strain, active compounds read high
In short: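 Compounds were applied to a genetically altered yeast strain carrying a cell-cycle control defect. Growth inhibition was scored against vehicle-treated controls.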

[6] = NCI Yeast Anticancer Drug Screen. Data for the mlh1 rad18 strain (AID 175); conditions: S. cerevisiae mlh1 rad18 strain growth inhibition, active compounds read high
In short: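 Test agents were incubated with a yeast strain of defined genotype (DNA damage repair defect). Inhibition of growth was derived by comparison with vehicle-exposed cultures.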

[7] = at 5.0 µM (retest, dose inferred, filed as 0.5)
[8] = at 50.0 µM (retest, dose inferred, filed as 5.0)

Measured: growth inhibition

CN1CCN=C1c1ccc(NC(=O)Nc2ccc(NC(=O)Nc3ccc(C4=NCCN4C)cc3)cc2)cc1
active: [1]; [8] 80% | [1]; at 50.0 µM 84.8% | [2]; [8] 85% | [2]; at 50.0 µM 86.5% | [3]; [8] 74% | [3]; at 50.0 µM 90% | [5]; [8] 83% | [5]; at 50.0 µM 92% | [6]; [8] 83% | [6]; at 50.0 µM 93.8%
inactive: [1]; [7] -1% | [2]; [7] -15% | [3]; [7] -15% | [4]; [7] -10% | [4]; [8] 61% | [4]; at 50.0 µM 50.8% | [5]; [7] -2% | [6]; [7] 1%

N#CCCN(C(=S)Nc1ccc(Cl)c(Cl)c1)C1CCCCC1
inactive: [1]; [7] 2% | [2]; [7] 0% | [3]; [7] 2% | [4]; [7] -1% | [5]; [7] 2% | [6]; [7] 3%
active: [1]; [8] 91% | [1]; at 50.0 µM 78.9% | [2]; [8] 91% | [2]; at 50.0 µM 79.7% | [3]; [8] 90% | [3]; at 50.0 µM 86.3% | [4]; [8] 83% | [4]; at 50.0 µM 71.9% | [5]; [8] 88% | [5]; at 50.0 µM 79.2% | [6]; [8] 90% | [6]; at 50.0 µM 75.1%

COc1ccc(Br)c2c1CC(C(=O)O)CC2 (stereo not given)
inactive: [1]; [7] -29% | [1]; [8] -23% | [1]; at 50.0 µM 8% | [2]; [7] -26% | [2]; [8] 26% | [2]; at 50.0 µM 4.05% | [3]; [7] -33% | [3]; [8] -22% | [3]; at 50.0 µM -10.1% | [4]; [7] 6% | [4]; [8] 6% | [4]; at 50.0 µM -17.2% | [5]; [7] -13% | [5]; [8] 13% | [5]; at 50.0 µM 11.9% | [6]; [7] -20% | [6]; [8] -19% | [6]; at 50.0 µM 2.8%

O=C1C=C(Cl)C(=O)C(Cl)=C1Cl
active: [1]; [8] 99% | [1]; at 50.0 µM 99.2% | [2]; [8] 99% | [2]; at 50.0 µM 99.3% | [3]; [8] 99% | [3]; at 50.0 µM 99.2% | [4]; [8] 91% | [4]; at 50.0 µM 98.7% | [5]; [8] 99% | [5]; at 50.0 µM 99% | [6]; [8] 99% | [6]; at 50.0 µM 98.8%
inactive: [1]; [7] -14% | [2]; [7] 11% | [3]; [7] 12% | [4]; [7] -25% | [5]; [7] 8% | [6]; [7] 3%

CCN(CC)CCCNc1ccc([N+](=O)[O-])c2nc3ccc(OC)cc3c(N)c12
inactive: [1]; [7] -13% | [1]; [8] 62% | [1]; at 50.0 µM 44.2% | [2]; [7] -20% | [2]; [8] 27% | [2]; at 50.0 µM -5.3% | [3]; [7] -7% | [3]; [8] 44% | [4]; [7] 2% | [4]; [8] 31% | [4]; at 50.0 µM 19.6% | [5]; [7] -11% | [5]; [8] 54% | [5]; at 50.0 µM 13.6% | [6]; [7] -39% | [6]; at 50.0 µM 62%
active: [3]; at 50.0 µM 79.2% | [6]; [8] 74%

N=C(N)c1ccc(SCCCCCSc2ccc(C(=N)N)cc2)cc1
active: [2]; at 50.0 µM 74% | [3]; [8] 86% | [3]; at 50.0 µM 76% | [5]; [8] 83% | [6]; [8] 87% | [6]; at 50.0 µM 72.3%
inactive: [1]; [7] 21% | [1]; [8] 56% | [1]; at 50.0 µM 57.2% | [2]; [7] 17% | [2]; [8] 61% | [3]; [7] 24% | [4]; [7] 22% | [4]; [8] 57% | [4]; at 50.0 µM 44.6% | [5]; [7] 23% | [5]; at 50.0 µM 63.4% | [6]; [7] 25%

NNc1ncc2c(n1)-c1ccccc1OC2
active: [6]; at 50.0 µM 89.8%
inactive: [1]; [7] 23% | [1]; [8] 49% | [1]; at 50.0 µM 47.3% | [2]; [7] 6% | [2]; [8] 38% | [2]; at 50.0 µM 18.8% | [3]; [7] 14% | [3]; [8] 28% | [3]; at 50.0 µM 24.1% | [4]; [7] 21% | [4]; [8] 33% | [4]; at 50.0 µM 4.1% | [5]; [7] 12% | [5]; [8] 40% | [5]; at 50.0 µM -1.1% | [6]; [7] 13% | [6]; [8] 53%

CCOC1(OCC)Cc2nc3ccccc3cc21
active: [1]; [8] 94% | [1]; at 50.0 µM 96.7% | [2]; [8] 96% | [2]; at 50.0 µM 96.8% | [3]; [8] 96% | [3]; at 50.0 µM 95.5% | [4]; [8] 91% | [4]; at 50.0 µM 92.5% | [5]; [8] 93% | [5]; at 50.0 µM 96.7% | [6]; [8] 95% | [6]; at 50.0 µM 97.2%
inactive: [1]; [7] 4% | [2]; [7] -2% | [3]; [7] 2% | [4]; [7] 0% | [5]; [7] -2% | [6]; [7] 3%

Cc1c2cnccc2c(C)c2c1c1ccccc1n2CCOC(=O)c1ccccc1
active: [1]; [8] 94% | [1]; at 50.0 µM 96.4% | [2]; [8] 78% | [2]; at 50.0 µM 87.8% | [3]; [8] 81% | [3]; at 50.0 µM 89.7% | [4]; [8] 82% | [4]; at 50.0 µM 75.2% | [5]; [8] 87% | [5]; at 50.0 µM 90.3% | [6]; [8] 87% | [6]; at 50.0 µM 91.5%
inactive: [1]; [7] 9% | [2]; [7] -4% | [3]; [7] 1% | [4]; [7] 39% | [5]; [7] 8% | [6]; [7] 10%

c1ccc2sc(SSN3CCOCC3)nc2c1
inactive: [2]; [7] 28% | [3]; [7] 18% | [3]; at 50.0 µM 66.8% | [5]; [7] 64% | [6]; [7] 34%
active: [1]; [7] 78% | [1]; [8] 99% | [1]; at 50.0 µM 94.4% | [2]; [8] 98% | [2]; at 50.0 µM 89.2% | [3]; [8] 99% | [4]; [7] 76% | [4]; [8] 97% | [4]; at 50.0 µM 96.3% | [5]; [8] 98% | [5]; at 50.0 µM 86.4% | [6]; [8] 99% | [6]; at 50.0 µM 94%
